PubChem BioAssay (NCATS)
Inconclusive results are not listed. A number with no mark means an inactive call. Activity calls are given as the source filed them. Calls follow the shape of the dose curve; as a rule, active = well fitted curve in the direction sought with a large enough effect; inconclusive = small, poorly fitted or top-dose-only effect, or another doubt; inactive = no such curve, though single readings can be large; an effect the other way counts as inactive or inconclusive.

test: BET inhibitor-based combinations targeting novel dependencies in MECOM-rearranged (r) AML: UCSD-AML1 cell line (AID 2202235); details: UCSD-AML1 AML cells viability, CellTiter-Glo, 48 h; series mostly up to 46 µM; viability (% of control): at the top concentration; also: nearly all actives have a fitted effect of over 40% in size;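 as to viability (% of control): plate controls were DMSO vehicle wells for no effect and blank wells for full effect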
How it was run: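 Each compound is tested in an 11-point concentration series against 500 seeded cells/well for 48 hr. The luminescent viability signal is normalized to DMSO and blank wells, then reduced to AUC and a cell-line-centred Z-AUC.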
Potency is read from the fitted curve at half-maximal effect.

Structure (SMILES)	viability (% of control) [%]	Potency
CC(C)(C)C(=O)Oc1ccc(S(=O)(=O)Nc2ccccc2C(=O)NCC(=O)O)cc1	99.9	–
COc1ccc(Cc2nccc3cc(OC)c(OC)cc23)cc1OC	–	8.33 µM (active)
CC(C)COCC(CN(Cc1ccccc1)c1ccccc1)N1CCCC1 (stereo not drawn)	–	20.9 µM (active)
COc1ccc(C2CNC(=O)C2)cc1OC1CCCC1 (stereo not drawn)	115	–
Cc1cc(C)c(/C=C2\C(=O)Nc3ccccc32)[nH]1	114	–
NCCc1cnc[nH]1	99.7	–
Nc1nc2c(ncn2COCCO)c(=O)[nH]1	107	–
NS(=O)(=O)c1cc2c(cc1Cl)NCNS2(=O)=O	103	–
CC1=C(/C=C/C(C)=C/C=C/C(C)=C/C(=O)O)C(C)(C)CCC1	84.3	–

test: BET inhibitor-based combinations targeting novel dependencies in MECOM-rearranged (r) AML: AML-191 cell line (AID 2202236; also: nearly all actives have a fitted effect of over 35% in size;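 as to viability (% of control): plate controls were vehicle wells for no effect and wells without cells for full effect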); details: AML-191 viability, CellTiter-Glo luminescence, 48 h; series mostly up to 46 µM; viability (% of control): at the top concentration
How it was run: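 A 48 hr incubation preceded viability reading by CellTiter-Glo, with 15 min room-temperature development. Dose series had 11 points; normalization used DMSO and empty wells; AUC was computed and mean-centered per line as Z-AUC.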

Structure (SMILES)	viability (% of control) [%]	Potency
CC(C)(C)C(=O)Oc1ccc(S(=O)(=O)Nc2ccccc2C(=O)NCC(=O)O)cc1	105	–
CC(C)COCC(CN(Cc1ccccc1)c1ccccc1)N1CCCC1 (stereo not drawn)	–	20.9 µM (active)
COc1ccc(C2CNC(=O)C2)cc1OC1CCCC1 (stereo not drawn)	98	–
Cc1cc(C)c(/C=C2\C(=O)Nc3ccccc32)[nH]1	–	11.8 µM (active)
CCN1/C(=C/C(C)=O)Sc2ccc(OC)cc21	–	8.33 µM (active)
Nc1nc2c(ncn2COCCO)c(=O)[nH]1	112	–
NS(=O)(=O)c1cc2c(cc1Cl)NCNS2(=O)=O	92.5	–
COc1ccc([C@@H]2Sc3ccccc3N(CCN(C)C)C(=O)[C@@H]2OC(C)=O)cc1	96.5	–
C[C@H](Cc1ccc(O)c(O)c1)[C@@H](C)Cc1ccc(O)c(O)c1	–	11.8 µM (active)
